From PubChem
JMJD2E inh: qHTS Assay for Inhibitors of Human Jumonji Domain Containing 2E (JMJD2E). 1.6% of 230,000 active. Potency, µM (series often up to 57.1 µM), for the others: top-dose activity change, negative = inhibition, actives largely listed as inhibitors. AID 2147, 2009. JMJD2E catalytic domain, FDH-coupled NADH fluorescence (FDH is formaldehyde dehydrogenase);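 note: 0% = wells with enzyme and -100% = buffer wells without enzyme; nearly all actives have a fitted effect of over 50% in size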
ALDH1A1 block: qHTS Assay for Inhibitors of Aldehyde Dehydrogenase 1 (ALDH1A1). Aldehyde dehydrogenase 1A1 (Homo sapiens), P00352. Purified ALDH1A1, NADH fluorescence, propionaldehyde substrate. Potency, µM (top dose mostly 75.3 µM), inactives show at the highest dose activity, negative = inhibition, actives largely listed as inhibitors. 7.3% of 220,000 active; active = well fitted inhibition curve with a large enough effect, not every such curve was filed as active; inconclusive = small, poorly fitted or top-dose-only effect, or another doubt; inactive = no such curve, though single readings can be large or run the other way;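 note: plate controls were no enzyme wells and a reference inhibitor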
Tau fibril ThT: qHTS for Inhibitors of Tau Fibril Formation, Thioflavin T Binding; Microtubule-associated protein tau (Homo sapiens), P10636; recombinant tau K18 P301L, heparin-induced fibrillization, ThT fluorescence; Potency, µM (top dose mostly 57.4 µM), inactives show at the highest dose activity, negative = inhibition, hits mostly inhibitors; 2.1% of 270,000 active; note: nearly all actives have a fitted effect of over 55% in size
Target sequence (P10636 561-689 P618L limits assumed): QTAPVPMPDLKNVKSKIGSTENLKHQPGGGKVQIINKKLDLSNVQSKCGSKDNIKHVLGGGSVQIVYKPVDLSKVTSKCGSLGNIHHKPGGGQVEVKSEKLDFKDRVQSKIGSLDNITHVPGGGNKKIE
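Heparin-induced fibrillization of the P301L-mutant K18 repeat-domain fragment of human tau was followed by ThT binding in quantitative high-throughput format.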
HPGD block: qHTS Assay for Inhibitors of HPGD (15-Hydroxyprostaglandin Dehydrogenase); AID 894, 2007; Potency, µM, without a hit: at the top dose activity change, negative = inhibition, hits mostly inhibitors; 15-hydroxyprostaglandin dehydrogenase [NAD(+)] (Homo sapiens), P15428; 4.3% of 150,000 active; purified HPGD, NADH fluorescence kinetic, PGE2 substrate; active = well fitted inhibition curve with a large enough effect, not every such curve was filed as active; inconclusive = small, poorly fitted or top-dose-only effect, or another doubt; inactive = no such curve, though single readings can be large or run the other way
Target sequence (P15428 whole entry, looked up): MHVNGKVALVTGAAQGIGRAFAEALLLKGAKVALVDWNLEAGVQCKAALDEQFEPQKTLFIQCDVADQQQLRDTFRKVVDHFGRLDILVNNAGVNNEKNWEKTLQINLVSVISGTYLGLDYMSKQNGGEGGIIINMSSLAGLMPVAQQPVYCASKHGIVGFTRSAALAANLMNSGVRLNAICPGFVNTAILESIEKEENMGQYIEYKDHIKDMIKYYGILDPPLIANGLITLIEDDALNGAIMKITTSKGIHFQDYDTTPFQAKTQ
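20 nM HPGD preincubated 15 min at room temperature with compound in 50 mM Tris-HCl pH 8, 0.01% Tween 20. Started with 1 mM NAD+ and 30 uM prostaglandin E2; NADH fluorescence (360/450 nm) read 5 times over 30-s intervals, last minus first.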
Tau fluor counter: Counterscreen qHTS for Inhibitors of Tau Fibril Formation, Fluorescence Polarization. 0.93% of 280,000 active. Potency, µM (titrated, usually from 57.7 µM), for the others: at the highest dose activity change, negative = decrease. tau K18 P301L (four-repeat tau fragment) Alexa594 fluorescence, heparin fibrillization; note: nearly all actives have a fitted effect of over 55% in size
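Human K18 P301L tau (15 uM unlabeled plus 0.24 uM Alexa 594-labeled, final) in 100 mM sodium acetate pH 7 was mixed with compound and 20 uM heparin and incubated 6 hr at 37 C.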
Tau FP inhib: qHTS for Inhibitors of Tau Fibril Formation, Fluorescence Polarization. K18 P301L tau heparin fibrillization, Alexa594 FP, 6 h. Potency, µM (doses to about 57.7 µM), inactives show top-dose activity, negative = inhibition, actives largely listed as inhibitors. 0.39% of 280,000 active. AID 1468, 2008; note: nearly all actives have a fitted effect of over 55% in size
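K18 P301L tau (15 uM unlabeled/0.24 uM Alexa 594-labeled, final) + compound + heparin 20 uM final; 100 mM NaOAc pH 7; 6 hr 37 C; ThT 30 uM final added, 1 hr RT; FP ex 555/em 632 nm.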
Active calls of the source: *; ? = inconclusive; nt = no result given; [ ] = another dose, or the depositor's remark. Only some compounds are listed: those with a hit (about 9.9% of all), similar ones and a draw of the others. Unless noted, calls come from the whole dose curve; as a rule, active = well fitted curve in the direction sought with a large enough effect; inconclusive = small, poorly fitted or top-dose-only effect, or another doubt; inactive = no such curve, though single readings can be large; an effect the other way counts as inactive or inconclusive. Unless noted, % is set by controls: 0 for no effect and ±100 for the full control effect; potency is the fitted concentration of half-maximal effect.

SMILES | JMJD2E inh | ALDH1A1 block | Tau fibril ThT | HPGD block | Tau fluor counter | Tau FP inhib
CCOC(=O)c1[nH]c(C)c(C(=O)NC2CCCCCC2)c1C | 10% | -3% | -3% | -2% | -4% | -4%
OCCNc1nc(N2CCCC2)nc(N2CCCC2)n1 | 0% | 3% | -1% | -9% | 3% | 6%
C/C(=N\NC(=O)CSc1nc2ccccc2o1)c1ccc(O)cc1 | -2% | 24µM* | ? | nt | -14% | -5%
COc1ccc(N/C=C/C(=O)c2ccc(Cl)cc2)cc1 | -3% | 0% | ? | -6% | 0% | -1%
COc1ccc(-c2nc(NC(=O)c3[nH]c(C)c(C(C)=O)c3C)sc2C)cc1 | ? | -4% | ? | nt | ? | 0%
CCOC(=O)CSc1n[nH]c(NC(C)=O)n1 | 12% | 9% | 7% | nt | 13% | -13%
CCc1c(C)sc2nc3c(C(=O)N4CCOCC4)cc(C(=O)c4cc(F)ccc4O)cn3c(=O)c12 | -9% | ? | ? | nt | -25% | 4%
N=C1C(c2nc3ccccc3[nH]2)=C(O)CN1c1ccc(CC(=O)O)cc1 | -6% | 24µM* | ? | -22% | -12% | 7%
O=S(=O)(O)c1ccc2c(N=Nc3cccc4ccccc34)c(O)c(S(=O)(=O)O)cc2c1 | nt | ? | nt | -30% | nt | nt
CS(=O)(=O)NCC(c1cccnc1)N1CCN(c2ccccc2F)CC1 (stereo unspecified) | 3% | nt | 4% | nt | -2% | 2%
Cc1[nH]oc(=O)c1N=Nc1ccccc1 | 2% | 6% | 25µM* | -6% | -16% | ?
COc1c(Cl)ccc(Cl)c1C(=O)OCC(=O)O | 6% | 22µM* | -12% | -11% | -2% | 1%
COc1cccc(C2=NNC(=NCc3ccccc3)SC2)c1 | ? | ? | ? | nt | -21% | 7%
Cc1ccc(S(=O)(=O)COCCN2CCN(S(=O)(=O)c3ccc(C)cc3)CCC2=O)cc1 | nt | 4% | 0% | -6% | -1% | 6%
CC1=CC(=C2C(=O)c3ccccc3C2=O)C=C(C)N1Cc1ccco1 | -9% | 7.9µM* | 18µM* | -16% | -11% | 7%
CCOc1ccccc1C(=O)NCc1ccc2c(c1)OCO2 | 12% | 3% | -9% | 4µM* | -3% | -3%
CCCCCCC(=O)Nc1cc2c(C)cc(=O)oc2cc1C | ? | 5µM* | -17% | -17% | -9% | -6%
COc1ccc(CN2C(=O)c3cccnc3C2Nc2cc(Cl)ccc2OC)cc1 (stereo unspecified) | 14µM* | ? | -10% | -5% | -21% | 9%
O=C1N=C(N2CCOCC2)S/C1=C1\C(=O)N(Cc2ccccc2)c2ccc(Br)cc21 | 8% | ? | ? | -4% | -17% | 10%
FC(F)(F)c1cccc(N2CCN(c3ncnc4c3nc3n4CCCC3)CC2)c1 | nt | nt | -8% | nt | 4% | 15%
O=C(Cc1ccc(F)cc1)Nc1c2c(nn1-c1cccc(Cl)c1)CS(=O)C2 (stereo unspecified) | 9% | 4% | 1% | -5% | 0% | -2%
COc1ccc(Oc2cc(C)nc(Cl)n2)nn1 | -6% | 8.9µM* | -2% | nt | -3% | -2%
CN(C(=O)COc1cc(=O)n(C)c2ccccc12)c1ccc(Br)cc1 | -13% | 22µM* | -18% | -10% | -10% | -2%
